Assays:
[1] = target: Serine/threonine-protein kinase PAK 6 (Homo sapiens) (UniProt Q9NQU5); conditions: at 1 µM;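 further: values are mean percent inhibition of PAK6 kinase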
[2] = system: Tyrosine-protein kinase ABL1 (Homo sapiens), P00519 [E255K]; conditions: at 0.1 µM
[3] = system: Tyrosine-protein kinase ABL1 (Homo sapiens), P00519 [E255K]; conditions: at 1 µM
[4] = system: Tyrosine-protein kinase ABL1 (Homo sapiens), P00519 [H396P]; conditions: at 0.1 µM
[5] = system: Tyrosine-protein kinase ABL1 (Homo sapiens), P00519 [H396P]; conditions: at 1 µM
[6] = system: Tyrosine-protein kinase ABL1 (Homo sapiens), P00519 [M351T]; conditions: at 0.1 µM
[7] = system: Tyrosine-protein kinase ABL1 (Homo sapiens), P00519 [M351T]; conditions: at 1 µM
[8] = system: Tyrosine-protein kinase ABL1 (Homo sapiens), P00519 [Q252H]; conditions: at 0.1 µM
[9] = system: Tyrosine-protein kinase ABL1 (Homo sapiens), P00519 [Q252H]; conditions: at 1 µM
[10] = system: Tyrosine-protein kinase ABL1 (Homo sapiens), P00519 [T315I]; conditions: at 0.1 µM
[11] = system: Tyrosine-protein kinase ABL1 (Homo sapiens), P00519 [T315I]; conditions: at 1 µM
[12] = system: Tyrosine-protein kinase ABL1 (Homo sapiens), P00519 [Y253F]; conditions: at 0.1 µM
[13] = system: Tyrosine-protein kinase ABL1 (Homo sapiens), P00519 [Y253F]; conditions: at 1 µM
[14] = target: Tyrosine-protein kinase ABL1 (Homo sapiens) (UniProt P00519); conditions: at 0.1 µM
[15] = target: Tyrosine-protein kinase ABL1 (Homo sapiens) (UniProt P00519); conditions: at 1 µM
[16] = target: ALK tyrosine kinase receptor (Homo sapiens) (UniProt Q9UM73); conditions: at 0.1 µM
[17] = target: ALK tyrosine kinase receptor (Homo sapiens) (UniProt Q9UM73); conditions: at 1 µM
[18] = target: Tyrosine-protein kinase ABL2 (Homo sapiens) (UniProt P42684); conditions: at 0.1 µM
[19] = target: Tyrosine-protein kinase ABL2 (Homo sapiens) (UniProt P42684); conditions: at 1 µM
[20] = target: Tyrosine-protein kinase receptor UFO (Homo sapiens) (UniProt P30530); conditions: at 0.1 µM;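 further: values are mean percent inhibition of AXL from the GSK PKIS screen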
Tyrosine-protein kinase receptor UFO (Homo sapiens), sequence (P30530 whole entry): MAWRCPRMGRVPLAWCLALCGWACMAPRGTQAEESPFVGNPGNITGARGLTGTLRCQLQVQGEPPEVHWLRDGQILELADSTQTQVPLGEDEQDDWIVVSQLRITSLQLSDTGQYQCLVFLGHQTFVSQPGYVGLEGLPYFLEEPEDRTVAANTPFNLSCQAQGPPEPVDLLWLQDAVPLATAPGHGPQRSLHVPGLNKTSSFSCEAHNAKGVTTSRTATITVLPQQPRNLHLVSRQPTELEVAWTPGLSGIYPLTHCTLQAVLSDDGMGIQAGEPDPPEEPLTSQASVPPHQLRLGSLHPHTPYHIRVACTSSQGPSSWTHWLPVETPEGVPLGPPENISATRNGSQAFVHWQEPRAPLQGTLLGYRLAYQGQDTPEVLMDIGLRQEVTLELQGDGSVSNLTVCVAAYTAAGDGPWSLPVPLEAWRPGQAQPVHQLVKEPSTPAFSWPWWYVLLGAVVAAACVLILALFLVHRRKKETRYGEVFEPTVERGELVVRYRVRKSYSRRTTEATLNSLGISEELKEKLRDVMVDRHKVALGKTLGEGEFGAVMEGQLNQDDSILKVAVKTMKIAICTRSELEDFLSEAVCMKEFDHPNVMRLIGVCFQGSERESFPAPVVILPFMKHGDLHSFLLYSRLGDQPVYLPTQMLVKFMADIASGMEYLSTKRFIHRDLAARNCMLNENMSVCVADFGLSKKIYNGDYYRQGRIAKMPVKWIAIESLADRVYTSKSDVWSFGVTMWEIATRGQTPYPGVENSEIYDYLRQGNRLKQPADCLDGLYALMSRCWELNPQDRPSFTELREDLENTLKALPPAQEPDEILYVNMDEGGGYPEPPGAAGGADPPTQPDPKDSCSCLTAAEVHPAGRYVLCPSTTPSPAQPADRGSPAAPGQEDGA

Tyrosine-protein kinase ABL2 (Homo sapiens), sequence (P42684 whole entry): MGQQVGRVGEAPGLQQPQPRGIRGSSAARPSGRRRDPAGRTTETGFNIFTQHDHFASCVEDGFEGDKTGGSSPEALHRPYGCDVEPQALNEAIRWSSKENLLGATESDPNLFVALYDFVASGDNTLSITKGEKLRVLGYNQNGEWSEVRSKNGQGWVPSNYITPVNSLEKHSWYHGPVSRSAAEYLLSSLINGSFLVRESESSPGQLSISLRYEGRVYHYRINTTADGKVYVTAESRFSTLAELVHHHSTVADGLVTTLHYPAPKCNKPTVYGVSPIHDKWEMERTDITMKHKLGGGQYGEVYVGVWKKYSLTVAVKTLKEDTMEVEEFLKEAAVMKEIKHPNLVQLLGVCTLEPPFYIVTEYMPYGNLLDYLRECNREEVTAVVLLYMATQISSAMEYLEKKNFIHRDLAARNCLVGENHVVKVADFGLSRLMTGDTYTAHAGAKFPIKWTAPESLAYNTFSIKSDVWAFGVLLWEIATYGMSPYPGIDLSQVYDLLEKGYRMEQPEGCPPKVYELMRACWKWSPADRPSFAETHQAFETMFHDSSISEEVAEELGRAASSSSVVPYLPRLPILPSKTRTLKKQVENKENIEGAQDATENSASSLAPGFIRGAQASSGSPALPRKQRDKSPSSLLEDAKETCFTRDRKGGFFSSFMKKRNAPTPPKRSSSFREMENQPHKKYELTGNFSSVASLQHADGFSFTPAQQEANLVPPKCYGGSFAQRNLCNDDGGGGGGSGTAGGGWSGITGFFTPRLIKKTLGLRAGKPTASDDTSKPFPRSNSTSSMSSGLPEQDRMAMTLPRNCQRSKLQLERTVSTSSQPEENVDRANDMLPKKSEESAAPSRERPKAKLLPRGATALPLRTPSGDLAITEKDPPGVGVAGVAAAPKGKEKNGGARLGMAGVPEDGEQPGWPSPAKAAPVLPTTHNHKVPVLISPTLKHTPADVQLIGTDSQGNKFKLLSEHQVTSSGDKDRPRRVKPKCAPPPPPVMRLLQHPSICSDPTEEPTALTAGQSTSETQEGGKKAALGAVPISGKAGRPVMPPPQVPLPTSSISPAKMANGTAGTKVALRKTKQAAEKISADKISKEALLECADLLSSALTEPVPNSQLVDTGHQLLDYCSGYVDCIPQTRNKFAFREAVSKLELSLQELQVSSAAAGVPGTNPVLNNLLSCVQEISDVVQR
Serine/threonine-protein kinase PAK 6 (Homo sapiens), sequence (Q9NQU5 whole entry, looked up): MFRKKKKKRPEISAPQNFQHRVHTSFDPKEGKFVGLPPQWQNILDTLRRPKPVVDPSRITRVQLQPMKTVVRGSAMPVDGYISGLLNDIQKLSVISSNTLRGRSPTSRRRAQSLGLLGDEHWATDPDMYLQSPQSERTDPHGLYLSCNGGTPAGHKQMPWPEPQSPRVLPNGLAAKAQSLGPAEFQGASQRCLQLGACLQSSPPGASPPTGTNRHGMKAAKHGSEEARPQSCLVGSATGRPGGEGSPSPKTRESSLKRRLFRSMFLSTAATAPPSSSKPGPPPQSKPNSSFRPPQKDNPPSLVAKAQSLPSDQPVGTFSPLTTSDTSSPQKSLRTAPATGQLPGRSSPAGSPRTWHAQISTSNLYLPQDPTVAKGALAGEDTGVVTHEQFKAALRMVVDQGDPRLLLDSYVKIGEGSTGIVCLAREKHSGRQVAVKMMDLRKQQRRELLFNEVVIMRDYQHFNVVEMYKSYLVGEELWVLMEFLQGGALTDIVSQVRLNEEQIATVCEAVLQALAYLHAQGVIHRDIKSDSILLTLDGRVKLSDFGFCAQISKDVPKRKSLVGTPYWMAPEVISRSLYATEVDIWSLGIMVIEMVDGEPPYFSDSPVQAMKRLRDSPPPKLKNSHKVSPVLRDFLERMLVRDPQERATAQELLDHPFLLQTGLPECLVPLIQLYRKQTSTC
ALK tyrosine kinase receptor (Homo sapiens), sequence (Q9UM73 19-1620 limits assumed): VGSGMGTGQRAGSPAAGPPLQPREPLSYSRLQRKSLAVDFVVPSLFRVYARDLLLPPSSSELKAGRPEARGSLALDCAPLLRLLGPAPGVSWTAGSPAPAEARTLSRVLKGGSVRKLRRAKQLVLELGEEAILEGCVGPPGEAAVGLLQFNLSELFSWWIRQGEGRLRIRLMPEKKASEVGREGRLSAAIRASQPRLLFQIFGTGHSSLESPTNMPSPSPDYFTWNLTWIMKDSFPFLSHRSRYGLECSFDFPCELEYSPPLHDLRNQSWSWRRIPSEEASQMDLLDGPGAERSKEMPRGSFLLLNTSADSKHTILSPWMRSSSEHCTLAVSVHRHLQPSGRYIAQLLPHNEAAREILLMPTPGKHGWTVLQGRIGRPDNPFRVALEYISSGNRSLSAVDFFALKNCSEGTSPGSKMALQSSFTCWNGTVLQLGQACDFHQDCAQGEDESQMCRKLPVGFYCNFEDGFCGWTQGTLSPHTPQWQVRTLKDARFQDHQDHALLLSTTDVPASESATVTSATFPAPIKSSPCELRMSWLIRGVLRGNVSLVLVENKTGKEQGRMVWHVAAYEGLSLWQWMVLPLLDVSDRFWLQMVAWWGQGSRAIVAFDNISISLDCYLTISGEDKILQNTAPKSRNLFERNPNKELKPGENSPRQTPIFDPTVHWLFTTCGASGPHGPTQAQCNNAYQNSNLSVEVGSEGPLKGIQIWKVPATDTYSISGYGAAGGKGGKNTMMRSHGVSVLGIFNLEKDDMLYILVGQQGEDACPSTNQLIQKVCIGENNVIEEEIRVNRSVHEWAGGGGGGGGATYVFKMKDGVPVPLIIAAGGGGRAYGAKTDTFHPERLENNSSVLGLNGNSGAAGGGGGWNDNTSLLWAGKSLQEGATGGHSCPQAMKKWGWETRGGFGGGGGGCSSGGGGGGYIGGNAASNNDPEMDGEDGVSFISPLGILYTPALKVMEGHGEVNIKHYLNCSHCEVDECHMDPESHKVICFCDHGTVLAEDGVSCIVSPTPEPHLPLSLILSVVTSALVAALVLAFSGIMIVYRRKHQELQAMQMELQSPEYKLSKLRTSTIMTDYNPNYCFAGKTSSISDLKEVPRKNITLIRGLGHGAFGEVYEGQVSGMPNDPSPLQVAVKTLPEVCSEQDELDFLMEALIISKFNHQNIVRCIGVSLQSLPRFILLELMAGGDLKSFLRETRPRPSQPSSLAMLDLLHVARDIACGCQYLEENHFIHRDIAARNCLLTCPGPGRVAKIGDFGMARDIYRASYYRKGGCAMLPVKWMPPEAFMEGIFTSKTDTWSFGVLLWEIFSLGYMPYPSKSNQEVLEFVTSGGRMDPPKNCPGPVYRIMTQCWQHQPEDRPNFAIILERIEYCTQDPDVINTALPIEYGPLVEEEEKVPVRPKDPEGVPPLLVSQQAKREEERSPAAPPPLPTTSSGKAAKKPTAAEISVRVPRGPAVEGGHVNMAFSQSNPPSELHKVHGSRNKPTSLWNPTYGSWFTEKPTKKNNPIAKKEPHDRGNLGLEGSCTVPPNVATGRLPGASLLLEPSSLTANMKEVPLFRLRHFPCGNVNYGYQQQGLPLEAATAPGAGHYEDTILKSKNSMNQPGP

Compound | inhibition [1] | inhibition [2] | inhibition [3] | inhibition [4] | inhibition [5] | inhibition [6] | inhibition [7] | inhibition [8] | inhibition [9] | inhibition [10] | inhibition [11] | inhibition [12] | inhibition [13] | inhibition [14] | inhibition [15] | inhibition [16] | inhibition [17] | inhibition [18] | inhibition [19] | inhibition [20]
NC(=O)c1sc(-n2cnc3ccccc32)cc1OCc1ccccc1Br | -4.72% | 2.67% | 4% | 4.21% | 6.63% | 0.66% | 3.16% | 3.16% | 4.86% | 3.2% | 4.17% | 2.98% | 5.62% | 4.27% | 9.67% | 4.26% | 6.94% | 4.44% | 7.23% | -6.14%
O=S(=O)(CCOCc1ccc(-c2ccc3ncnc(Nc4ccc(OCc5cccc(F)c5)c(Cl)c4)c3c2)o1)c1ccccc1 | -7.47% | 0.44% | -0.12% | 0.4% | 2.46% | 1.57% | 0.99% | 3.02% | 3.04% | -0.12% | 0.23% | 1.1% | 1.05% | 2.88% | 5.13% | 0.65% | 3.74% | 2.62% | 6.65% | -0.96%
COc1cccc(-n2ncc3c(N/N=C/c4ccc(S(C)(=O)=O)cc4)ncnc32)c1 | 5.24% | 79% | 93.4% | 85.2% | 94.1% | 84.9% | 95.5% | 87.2% | 95% | 49.4% | 87% | 86.2% | 94.7% | 62% | 73% | -3.22% | -1.6% | 45.4% | 61.7% | -1.8%
C[C@@H](Oc1cc(-n2cnc3ccc(OC[C@@H](O)CO)cc32)sc1C(N)=O)c1ccccc1Cl | -6.36% | 0.24% | 5.92% | 0% | 9.51% | 1.32% | 8.84% | -1.76% | 8.32% | -0.17% | 12.4% | -0.46% | 10.3% | -0.45% | 11.7% | -0.7% | 4.65% | 0.97% | 7.64% | 2.21%
Nc1nccc(-c2c(-c3ccc(F)cc3)ncn2CCCN2CCOCC2)n1 | – | 3.15% | 4.81% | 2.47% | 4.57% | 0.51% | 3.75% | 2.53% | 6.74% | 2.38% | 3.9% | 3.98% | 6.6% | 2.4% | 7.25% | 2.67% | 4.91% | 2.67% | 0.55% | -5.59%
CC(C)c1ccc(Nc2nccc(-c3cnn4ncccc34)n2)cc1 | 2.84% | 1.9% | 4.45% | 3.09% | 8.88% | 1.81% | 10.2% | 2.85% | 11.6% | 2.34% | 10.6% | 4.68% | 10% | 3.33% | 13.3% | 4.56% | 23.7% | 4.44% | 10.6% | -4.19%
COc1cccc(-n2nc(C)c3c(N/N=C(\C)c4ccncc4)ncnc32)c1 | -5.25% | 1.05% | 1.53% | 0.51% | 4.07% | -0.39% | 4.06% | 0.65% | 3.19% | -2.26% | -0.56% | 1.07% | 4.85% | 3.36% | 9.11% | 0.43% | 1.35% | -0.17% | 5.82% | -2.14%
CCS(=O)(=O)c1ccc(OC)c(Nc2ncc(-c3cccc(OC)c3)o2)c1 | 2.64% | 34% | 81.1% | 41.6% | 85.4% | 43.2% | 86.1% | 46.6% | 86.5% | 6.23% | 26.5% | 48.5% | 86.3% | 29.8% | 77.7% | 2.9% | 8.1% | 27.3% | 72.6% | -3.48%
COC(=O)c1ccc2c(c1)C(=Cc1cc(Br)c(O)c(Br)c1)C(=O)N2 | -6.8% | 2.18% | 13.1% | 4.03% | 14.9% | 0.64% | 12.9% | 2.75% | 15.8% | 1.82% | 2.87% | 2.56% | 15.9% | 7.83% | 21.2% | 5.2% | 15% | 5.66% | 15.4% | -5.02%
COc1ccc2ncnc(Nc3ccc(OCc4ccccc4)cc3)c2c1 | – | 1.91% | 2.75% | 1.73% | 4.61% | -1.29% | 2.67% | 0.25% | 4.68% | 0.02% | 3.21% | 2.03% | 1.02% | 1.65% | 4.79% | 0.66% | 0.87% | 2.72% | 4.53% | -3.58%
COc1cc(/C=N/Nc2ncnc3c2cnn3C(C)C)ccc1O | – | 21.7% | 71% | 34.7% | 80.7% | 34.7% | 80.5% | 35.4% | 81.6% | 9.92% | 47.8% | 37% | 82.2% | 23.3% | 73.7% | 0.72% | 4.12% | 16.7% | 68.5% | -0.67%

Reference: ChEMBL document CHEMBL1961873, “Compounds: GSK PKIS; Assays: Nanosyn kinase panel” (2012)
